This note sets out measurements from PubChem BioAssay (NCI).

What all share (experiment): NCI-60 one-dose screen, 48 h (100 = growth as untreated, 0 = no growth, -100 = all killed)
Holding throughout (conditions): 10 µM unless noted

Test [1] deals with DU-145 prostate.
For test [2], the system named is K-562 leukemia.
The subject of test [3] is MALME-3M melanoma.
Test [4] relates to MDA-MB-231 breast.
Test [5] has as its system RXF 393 renal.
The test system of test [6] is SF-268 CNS.
In test [7] the test system is SF-295 CNS.
Test [8] has as its system SF-539 CNS.
For test [9], the system named is UACC-257 melanoma.
For test [10], the system named is M14 melanoma.
For test [11], the system named is HCT-15 colon.
Test [12] deals with HT29 colon.
For test [13], the system named is SNB-75 CNS.
In test [14] the test system is SNB-19 CNS.
In test [15] the test system is U251 CNS.
In test [16] the test system is PC-3 prostate.
In test [17] the test system is SK-MEL-5 melanoma.
The subject of test [18] is UACC-62 melanoma.
The test system of test [19] is LOX IMVI melanoma.
Test [20] has as its system SK-MEL-28 melanoma.

About 83,000 compounds went through this panel and 20% of them were active in at least one assay; those are over-represented in the sample as a whole.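 A percent growth of 40 corresponds to 60% growth inhibition; 0 means no net growth; -100 means all cells died. Active threshold: below 10.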 A number with no mark means an inactive call. Activity calls are given as the source filed them.

`O=c1[nH]c2c(ccc3cnccc32)c2c1CCC2`: the growth was -9.29% (active) in test [1]; 14.6% in test [2]; -59.2% (active) in test [3]; 2.78% (active) in test [4]; -53.8% (active) in test [5]; -17.7% (active) in test [6]. For the same compound, the growth in test [7] is -47.2% (active); in test [8] it was -59.7% (active); in test [9], 6.08% (active); in [10] it was -77% (active); in [11] it was 1.99% (active); in test [12] it was 7.54% (active). The growth is -33.4% (active) in [13]; 3.98% (active) in test [14]; 5.85% (active) in test [15]; 0.402% (active) in [16]; -48.5% (active) in test [17]; -81.3% (active) in test [18]. The growth in test [19] was 0.937% (active); in test [20], -52.7% (active).

As for `CCOC(=O)Cn1c(C)c(/C=N/NC(=O)c2cc3c(ccc4ccccc43)o2)c2ccccc21`, the growth in test [1] was 11.2%; in [2], 10.9%; in test [3], 70.8%; in [4] it was 38.8%; in test [5], -11.1% (active); in test [6], 35.7%. In addition, the growth in [7] was 19.3%; in test [8] it was -14.1% (active); in [9] it was 41.5%; in test [10], 16.8%; in test [11], 11%; in [12] it was 3.63% (active). Further, the growth is 2.97% (active) in test [13]; 18% in test [14]; 15.9% in test [15]; 10.5% in test [16]; 7.35% (active) in test [17]; 35.4% in test [18]. The growth was 24.9% in test [19] and 45.2% in test [20].

Regarding `COc1ccc(C(=O)COC(=O)[C@H](C[Se][Se]C[C@H](NC(=O)c2ccc(Br)cc2F)C(=O)OCC(=O)c2ccc(OC)cc2)NC(=O)c2ccc(Br)cc2F)cc1`, the growth was -70.6% (active) in test [1]; 9.64% (active) in [2]; -45.9% (active) in test [3]; -57.5% (active) in test [4]; -90.5% (active) in test [5]; -54.3% (active) in [6]. Moreover, the growth was -31.7% (active) in test [7]; -93.9% (active) in test [8]; -43.8% (active) in test [9]; -73.9% (active) in test [10]; -30.7% (active) in [11]; 10.7% in test [12]. For the same compound, the growth was -95.6% (active) in test [13]; -38.1% (active) in test [14]; -85.3% (active) in test [15]; -63.8% (active) in test [16]; -8.07% (active) in [17]; -89.5% (active) in test [18]. Moreover, the growth in test [19] is -50.8% (active); in test [20] it was -74.5% (active).

As for `Cc1[nH]c(C(=O)Nc2ccc(C(=O)NCCN)cc2OC(C)C)c(Cl)c1Cl`, the growth in test [1] was 33.8%; in test [2] it was -19.3% (active); in test [3], 63.3%; in test [4], -27% (active); in [5] it was 83.5%; in [6], 68.1%. In addition, the growth is 89.7% in test [7]; -22.3% (active) in test [8]; 105% in [9]; -31.1% (active) in test [10]; 34.3% in test [11]; 2.87% (active) in [12]. For the same compound, the growth is 78.4% in test [13]; 52% in test [14]; -21.4% (active) in test [15]; 45% in [16]; 71.2% in test [17]; 84% in test [18]. Further, the values for the growth in test [19] and in test [20] were -95.1% (active) and 70.9%, respectively.

As for `COc1cccc2c(=O)c3c(sc12)c(N1CCNCC1)nc1ccccc13`, the growth is 35.8% in [1]; -25.9% (active) in test [2]; 104% in test [3]; 53.1% in [4]; 79.7% in test [5]; 87.9% in test [6]. Besides, the growth was 102% in [7]; 69.6% in test [8]; 101% in test [9]; 81.3% in test [10]; 37.3% in [11]; 0.0883% (active) in test [12]. The growth in test [13] was 79.2%; in test [14] it was 80%; in [15], 12.2%; in test [16], 68.3%; in test [17], 95.3%; in test [18], 105%. In addition, the growth in [20] was 107%.

As for `CC(=O)CC[C@H]1C(=O)N[C@@H](C(C)C)C(=O)N[C@@H](Cc2cc(O)cc(F)c2)C(=O)N2CCC[C@H](N2)C(=O)O[C@H](/C(C)=C/C=C/C(=O)OC(C)(C)C)C/C=C/C=C/[C@H](O)[C@H](C)[C@H]1O`, the growth is 42.6% in test [1]; 21.6% in test [2]; 73.6% in test [3]; 47.5% in test [4]; -5.28% (active) in [5]; 54.4% in test [6]. Besides, the growth in test [7] was 50.2%; in test [8], 66.8%; in test [9], 53%; in test [10], 54.9%; in [11], 26.6%; in test [12] it was 29.6%. Further, the growth in [13] is 54.6%; in test [14], 70%; in test [15], 43.3%; in [16], 48.6%; in test [17] it was 51%; in test [18], 52.4%. The growth in test [20] is 59.4%.

`CS(=O)(=O)Nc1cc(-c2ccc3ncnc(Nc4cccc(Cl)c4F)c3c2)cnc1Cl`: the growth in test [1] was 63%; in test [2], 53.4%; in [3], 18.2%; in test [4], 13.7%; in test [5] it was -24% (active); in test [6], 24.2%. Besides, the growth is 34.7% in [7]; 27.8% in test [8]; 40.1% in test [9]; 50.1% in test [10]; 41.9% in test [11]; 47.6% in test [12]. Further, the growth in [13] is 9.28% (active); in test [14], 46.4%; in test [15], 33.6%; in test [16], 41.4%; in test [17] it was 24.7%; in [18], 8.37% (active). Moreover, the growth was 4.21% (active) in test [19] and 24.6% in [20].

With `CC1(C)C2CC1C1(/C=N/NC(N)=S)C(C2)C(C#N)(C#N)C1(C#N)C#N` (configuration not stated), the growth was 82.6% in test [1]; 13.6% in [2]; 67% in test [3]; 57.3% in test [4]; 71.7% in test [5]; 97.4% in test [6]. Also, the growth in test [7] was 111%; in test [8], 101%; in test [9] it was 79.9%; in test [10] it was 87.6%; in test [11], 27.5%; in test [12] it was 60.6%. Besides, the growth was 101% in [13]; 94.8% in [14]; 82.1% in [15]; 70.7% in test [16]; 85.6% in test [17]; 78.8% in test [18]. Also, the growth in test [20] was 88.7%.
